The results in this text go back to PubChem BioAssay (NCATS).

Molecules are shown by their SMILES. Records with an inconclusive call do not appear. Where a call stands in place of a potency, no number is given. Unmarked numbers belong to inactive results. Activity calls are given as the source filed them. Calls follow the shape of the dose curve; as a rule, active = well fitted cell-killing curve with a large enough effect; inconclusive = small, poorly fitted or top-dose-only effect, or effect the other way; inactive = flat fitted curve, though single readings scatter.

The assay deals with JEG-3. Briefly: Primary qHTS to identify gynecologic anti-cancer compounds using libraries of approved drugs and bioactive compounds (AID 1345084). Also: nearly all actives have a fitted effect of over 55% in size. The conditions noted are these: Gynecologic cancer cell panel viability, ATPlite luminescence, 48 h; series mostly up to 57.5 µM. A digest of the protocol:
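Cells, 1,000 per well, plated 16 h, then exposed 48 h at 37 C to compounds. Viability by ATPlite luminescence after 15 min at room temperature.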
For orientation: Quantitative high-throughput screening tests each substance at several concentrations.
For the compound `CC(=O)O[C@H](C[C@@H](C)[C@H]1C(=O)[C@H](O)[C@@]2(C)[C@@H]3CCC4C(C)(C)[C@@H](O[C@@H]5OC[C@H](O)[C@H](O)[C@H]5O)CC[C@@]45C[C@@]35CC[C@]12C)[C@@H]1OC1(C)C` (some centres undefined), the Potency result is “inactive”. As for `CC1OC(OC2C(C)OC(OC3C(OC(=O)/C=C/c4ccc(O)cc4)C(CO)OC(OC4(COC(=O)/C=C/c5ccc(O)cc5)OC(CO)C(O)C4O)C3OC3OCC(O)(CO)C3O)C(O)C2O)C(O)C(O)C1O` (centres undefined), the activity change, negative = cytotoxicity was 2.4% [at 11.6 µM]. For `CC(/C=C/[C@]1(O)[C@@]2(C)CO[C@@]1(C)C[C@@H](O)C2)=C\C(=O)O[C@@H]1O[C@H](CO)[C@@H](O)[C@H](O)[C@H]1O`, the Potency result was “inactive”. On the same count and under the same terms, with `C=C1C(=O)OC2CC(C)=C(C(C)CCCO[C@@H]3O[C@H](CO)[C@@H](O)[C@H](O)[C@H]3O)C(O)C12` (some centres undefined) the entry was “inactive”; with `O=C(O[C@H]1[C@@H]2C[C@@H]3OC[C@@](O)([C@H]2[C@H](O[C@@H]2O[C@H](CO)[C@@H](O)[C@H](O)[C@H]2O)O3)[C@@H]1O)c1ccccc1`, “inactive”; with `CC(=O)c1c(C)cc(O)cc1O[C@@H]1O[C@H](CO)[C@@H](O)[C@H](O)[C@H]1O`, “inactive”. Consider `CC1CCC(=O)CC(O)C(O)CC(=O)O1` (centres undefined), for which the Potency entry was “inactive”. In the case of `CC1(C)CC2C(O)C3=C(CC(C)(O)C2C1)C(=O)OC3O` (centres undefined), the Potency entry was “inactive”. Turning to `CC[C@H](/C=C/[C@@H](C)[C@H]1CC[C@H]2[C@@H]3CC=C4C[C@@H](O)CC[C@]4(C)[C@H]3CC[C@]12C)C(C)C`, the activity change, negative = cytotoxicity was 3.22% [at 6.55 µM].
